This note sets out measurements from ChEMBL document CHEMBL4513216, “Probing the Open Global Health Chemical Diversity Library for Multistage-Active Starting Points for Next-Generation Antimalarials” (ACS Infect Dis, 2020).

Among all 69,000 compounds or so, about 8,600 (12%) showed an effect of 50% or more. The list comes from a sample in which strong results are over-represented; it also holds similar structures and randomly drawn compounds.

In the test the test system is Plasmodium berghei. Kind of test: Screen against P. berghei liver stage (PbLuc), transformed with Luciferase, at 10uM. It is filed as functional, HepG2. As to conditions: tested at 10 uM.
Consider `COc1ccc(OC2CCN(C(=O)c3cnc(C)s3)CC2)cc1`, for which the INHIBITION was 30.8%.

Consider `CCn1cc(-c2nn3c(C(F)(F)F)nnc3s2)cn1`, for which the INHIBITION is listed as -11.4%.

`COc1ncccc1CN1CCC2(CC1)COCCN2C`: the INHIBITION worked out at 70.4%.

In the case of `CSCC(=O)N(C)Cc1noc(-c2ccccc2)n1`, the INHIBITION is 55.9%.

For the compound `COc1ccc(CNc2cccnc2-n2cccn2)cc1OC`, the INHIBITION is recorded as 23.9%.

As for `O=C1N(Cc2cccc(F)c2F)CCCC1(O)CNCC1CCCCC1` (configuration not stated), the INHIBITION amounted to 69.1%.

Take `CCN(CC)Cc1cc(=O)n2c(n1)CN(C(=O)c1ccnnc1)CCC2`: the INHIBITION came to -20.2%.

Turning to `Cc1csc2c(C3CCN(C(=O)Cn4cncn4)CC3)nc(C)n12`, the INHIBITION is given as 32.3%.

For the compound `Cn1cnc(NC(=O)C2CC(=O)N(c3cccc(F)c3)C2)n1` (configuration not stated), the INHIBITION was 6.448%.

Take `Cc1cnn(CCNCC(O)c2cccc(Br)c2)c1` (configuration not stated): the INHIBITION is reported as 16.8%.

On to `Cc1cscc1C(=O)Nc1cc(CSCCO)ccn1`, for which the INHIBITION was 52.2%.

With `CN(C)CCN1CCOCC12CCN(C(=O)C1CC1)CC2`, the INHIBITION was found to be 6.55%.

For the compound `Cc1cc(NC(=O)CN2C(=O)CC(C)(C)c3ccccc32)no1`, the INHIBITION was 29.7%.

For the compound `CCn1ccc(C(=O)N2CCCN(Cc3ccccc3F)CC2)cc1=O`, the INHIBITION is given as 73.4%.

Take `Cn1cc(C2CCCN2C(=O)c2ccc(Br)o2)cn1` (configuration not stated): the INHIBITION is listed as 12.2%.

For `Cc1cc(-c2cnc(N3CCNC(=O)C3)nc2-c2sccc2C)on1`, the INHIBITION came to 0.301%.

Turning to `CSCc1cccc(S(=O)(=O)N2CCCCCC2)c1`, the INHIBITION came out at 2.69%.

Take `COC1CCN(C(=O)c2cc(-c3ccc(Cl)cc3)on2)CC1`: the INHIBITION came out at -55.6%.

As to `CC(CO)NC(=O)c1ccc2[nH]/c(=N\S(C)(=O)=O)sc2c1` (configuration not stated), the INHIBITION was 4.93%.

Take `CC(C)c1nccn1C1CCCN(C(=O)c2ccc3nncn3c2)C1` (configuration not stated): the INHIBITION worked out at 36.1%.

As for `Cc1ccc(CN2CCC3(CC(C(=O)NCC4CC4)=NO3)C2)s1` (configuration not stated), the INHIBITION was determined as -117%.

With `Cc1ncsc1C(=O)NC1CCN(CCC#N)CC1`, the INHIBITION was 14.4%.

As for `COc1cccc(OCCc2nc3c(cc2C(N)=O)CCC3)c1`, the INHIBITION is given as 54.8%.

Take `Cc1noc(C(C)C)c1C(=O)NCCN1CCOCC1`: the INHIBITION is listed as -31.8%.

For the compound `CN(C)S(=O)(=O)N1CCC[C@]2(C[C@@H](Oc3ccccn3)CO2)C1`, the INHIBITION was -21.3%.

Consider `CNc1nc(C2CCCN2C(C)=O)nc2c1CN(CCO)CC2` (configuration not stated), for which the INHIBITION was found to be 11.5%.

Consider `Cc1cc(NC(=O)NCCO)nn1-c1ccc(Cl)cc1Cl`, for which the INHIBITION worked out at 60.5%.

As to `CCn1nc(C)c2nc(C(C)C)nc(NCCCn3ccnc3)c21`, the INHIBITION stood at -13.085%.

As for `COc1ccc(-c2nccn2C[C@@H]2CCCN3CCCC[C@H]23)cc1`, the INHIBITION is listed as 65.3%.

Regarding `Cc1ncsc1C(=O)N1CCCC(CO)(CC2CC2)C1` (configuration not stated), the INHIBITION was 29.4%.

Regarding `CCOCC(O)CN1CCN(C(=O)C2CCCC2)CC1` (configuration not stated), the INHIBITION is -19.4%.

For `O=C(CSc1nccc(-c2ccc3c(c2)OCO3)n1)N1CCOCC1`, the INHIBITION was -47.8%.

On to `COc1ccccc1OC(C)CNC(=O)c1cnc[nH]1` (configuration not stated), for which the INHIBITION is listed as -15.5%.

As to `O=C1NCCCc2[nH]c(C3CCCN(C(=O)C4CC4)C3)nc21` (configuration not stated), the INHIBITION is 26.8%.

As for `CCOCC1c2c(cnn2CC2CC2)CCN1Cc1nccs1` (configuration not stated), the INHIBITION is given as 30.3%.

In the case of `N#Cc1cnc(NCCCN2C(=O)COc3ccccc32)c(Cl)c1`, the INHIBITION is recorded as -66.9%.

Regarding `O=C(NCc1ccc(Cl)cc1)C1CCCN(c2ccc3nncn3n2)C1` (configuration not stated), the INHIBITION is 15.7%.

On to `Oc1ccc(CCC2CCCCN2Cc2noc(C3CC3)n2)cc1` (configuration not stated), for which the INHIBITION is 26.5%.

`CCCn1cc(S(=O)(=O)N[C@H]2CN(CCO)C[C@@H]2C2CC2)cn1`: the INHIBITION was 92.1%.

Turning to `CC1CCN(S(=O)(=O)c2ccc(C(=O)N3CCSCC3)cc2)CC1`, the INHIBITION is on record as -2.39%.

With `Cc1ccc(-c2cc(CNC(=O)NC3CCCCNC3=O)on2)cc1` (configuration not stated), the INHIBITION was -22.1%.

For the compound `COCC1Cn2nnc(-c3cnn(C)c3)c2CN1Cc1ccsc1` (configuration not stated), the INHIBITION amounted to 33.4%.

Turning to `Cc1nnc(CN(C)CC2CCCN2c2cccnn2)o1` (configuration not stated), the INHIBITION is recorded as 19.5%.

With `CCN(C(=O)c1ccc2nnc(C3CCN(S(C)(=O)=O)C3)n2c1)C(C)C` (configuration not stated), the INHIBITION stood at 33.1%.

As for `CC(=O)NC(=O)C1(CCCc2ccncc2)CCN1` (configuration not stated), the INHIBITION is given as 12.3%.

`Cc1cc(=O)n(CC(=O)NCC2CCCO2)c(-c2ccccc2)n1` (configuration not stated): the INHIBITION was found to be 21%.

Consider `Cc1ccccc1C(C(=O)NCc1nc(-c2ncccn2)no1)N(C)C` (configuration not stated), for which the INHIBITION was -24.9%.

As for `CC(C)N(CC(N)=O)Cc1csc(-c2ncccn2)n1`, the INHIBITION is recorded as -16.8%.

With `CCCn1ncc(C2CC(=O)NCc3nc4cc(C)ccn4c32)c1C` (configuration not stated), the INHIBITION is listed as 71.5%.

Consider `COc1c(Br)c(C(=O)NC2CCCCC2)nn1C`, for which the INHIBITION is -37.1%.

Regarding `COc1ccc(CNC2CCCN(Cc3noc(C)n3)C2)cc1F` (configuration not stated), the INHIBITION came to 40.3%.

On to `Cn1cnc2c1CCN(CC(O)c1ccc(S(C)(=O)=O)cc1)C2` (configuration not stated), for which the INHIBITION is given as 57.6%.

Turning to `O=C(c1ccccc1F)N1CCCn2c(CN3CCCCC3)nnc2C1`, the INHIBITION is given as 18.3%.

Take `NC(=O)C1CCN(C(=O)c2ccn(-c3ccc(F)cc3)n2)C1` (configuration not stated): the INHIBITION is 16.1%.

Turning to `CC[C@H](Cn1ncc2ccccc2c1=O)NC(=O)c1cnc(C)cn1`, the INHIBITION is 1.62%.

`Cc1c(C(=O)NCCC(C)C)nnn1-c1cccc2c1CCN(C)C2`: the INHIBITION was 36.3%.

As to `O=C1CCN(CCCS(=O)(=O)c2ccc(Cl)cc2)CCN1`, the INHIBITION stood at 20.6%.

Turning to `CC(C)c1cc(NCC2(N(C)C)CCCC2)ncn1`, the INHIBITION is listed as 49.9%.

Turning to `CCC[C@@H]1CN(c2ncnc3ccsc23)C[C@H]1NS(C)(=O)=O`, the INHIBITION is -3.58%.

As to `CCc1cc(NCCNC(C)=O)nc(N2CCCC2)n1`, the INHIBITION is on record as 48.2%.

For `Cc1ccc(-c2nnc(CN3CCn4c(nnc4C4CC4)C3)o2)cc1`, the INHIBITION is listed as 52.3%.

Turning to `OC[C@H]1CN(Cc2c(Cl)cncc2Cl)C[C@H]1CN1CCOCC1`, the INHIBITION is on record as -37.9%.

Take `O=C1CN(Cc2ccc3ccccc3n2)CCN1C1CCCC1`: the INHIBITION came out at 36%.

Turning to `CN1CCN(Cc2cnc3n2CCN(C(=O)c2cnccn2)C3)CC1`, the INHIBITION is 20.6%.

Turning to `CSCC[C@@H](CO)Nc1ccc(-c2nc(-c3ccccc3F)no2)cn1`, the INHIBITION is given as 76.8%.

In the case of `CC(C)n1[nH]c(=O)c2c1NC(=O)CC2C1CCCCC1` (configuration not stated), the INHIBITION is listed as -25.6%.

For the compound `CN(Cc1ccc2c(c1)OCCO2)c1ncc(S(N)(=O)=O)s1`, the INHIBITION turned out to be 54.4%.

`Cc1ccc(F)cc1-n1c(CN(C)S(C)(=O)=O)n[nH]c1=O`: the INHIBITION turned out to be 49.4%.

With `Cc1cccc2nc(CNC(=O)N3CCC(OCC4CC4)CC3)cn12`, the INHIBITION came to 51.2%.

For `COc1ccccc1CC1CCCN(CCC#N)C1` (configuration not stated), the INHIBITION is reported as 9.32%.

Regarding `O=C(c1ccc(F)c(F)c1)N1CCCSCC1CN1CCCC1` (configuration not stated), the INHIBITION amounted to 25.3%.

`CCCNC(=O)Nc1ccc2c(c1)N(S(=O)(=O)CC)CC2`: the INHIBITION was determined as 36.3%.
